This is part of a sample that, as a whole, favours compounds with a hit. Of some 83,000 tested, about 20% had one in any assay.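 Percent growth is the endpoint: 0 to 100 indicates growth inhibition (40 means 60% inhibition), 0 means no net growth, and negative values indicate cell death.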 The source made the active and inactive calls.

In the test the test system is A498 renal. Briefly: NCI-60 one-dose screen, 48 h (100 = growth as untreated, 0 = no growth, -100 = all killed). The settings on record: 10 µM unless noted. The protocol:
Growth inhibition of the A498 human tumor cell line is measured as a screen for anti-cancer activity. Cells are grown in 96 well plates and exposed to the test compound for 48 hours. Compounds are tested at a single concentration, which is 10^-5 M for most compounds. The reported endpoint is percent growth (GI% or GIPRCNT), where numbers from 0 - 100% represent growth inhibition, and numbers from -100% - 0 represent cell death. For example, a value of 40 represents 60% growth inhibition. A value of 0 means no net growth occurred over the course of the experiment. A value of -40 indicates 40% of cells at the beginning of the experiment died by the end of the experiment. A value of -100 means all cells are dead at the end of the experiment.
NCI-60 Human Tumor Cell Lines Screen was performed using the standard one-dose NCI protocol, which is described in more detail at https://dtp.cancer.gov/discovery_development/nci-60/default.htm.
Compounds with GIPRCNT values below 10 were considered active. Activity score was based on GIPRCNT using the following formula: […]
Score is 0 for GIPRCNT values of 100 or above, 50 for GIPRCNT values of 0, and 100 for GIPRCNT values of -100.
For `Cc1nnc2c(Cc3ccccc3)nc3ccccc3n12`, the growth is 90.6% (inactive).
The result for `Nc1ccccc1NC(=O)c1ccc(-n2nc(-c3ccccc3)c3ccccc32)cc1` reads 89.8% (inactive); that for `Cn1ccc2c1CC1CN(Cc3ccco3)C(=O)C1C2C(=O)O` (stereo not given), 98.3% (inactive); that for `COc1cc(/C=C\c2cc(OC)c(OC)c(OC)c2)cc(NC(=O)/C=C/c2cc(OC)c(OC)c(OC)c2)c1OC`, 41.5% (inactive).
The result for `Cc1cccc(-c2cn3ccnc3c(-c3ccc4ncn(Cc5ccccc5)c4c3)n2)c1` reads 77.9% (inactive); that for `CCc1c2c(nc3ccc(OCc4ccc(B(O)O)cc4)cc13)-c1cc3c(c(=O)n1C2)COC(=O)[C@]3(O)CC`, -58.4% (active).
In the case of `CC/C(=C\c1ccc(OC)cc1)C(=O)c1ccc(OC)cc1`, the growth is 103% (inactive).
The result for `NS(=O)(=O)c1ccc(CCN2C(=O)C=CC2=O)cc1` reads 106% (inactive); that for `CSc1nc2sc3cccc(Cl)c3n2c(=N)c1C#N`, 56.2% (inactive); that for `Cc1c2cc[nH]c(=O)c2c(C)c2c1[nH]c1cc(OCCN3CCN(C)CC3)ccc12`, -29.1% (active).
Next, `O=C(Nc1ncc(Cc2cc(Cl)ccc2Cl)s1)c1cccs1`: 65.3% (inactive).
The result for `COc1cc(-c2cc(-c3ccc(N(C)C)cc3)nc(N3CCOCC3)c2C#N)cc(OC)c1OC` reads 75.5% (inactive); that for `Cc1nn(-c2ccccc2)c(Cl)c1/C=C/C(=O)c1ccc(F)cc1`, 81.5% (inactive).
On to `CCNc1nc2ccc(Nc3ccnc4cc(Cl)ccc34)cc2[nH]1`, for which the growth is 89.5% (inactive).
The result for `N#CC1C(C#N)C2c3ccccc3C=CN2C1C(=O)c1ccc(Br)cc1` (stereo not given) reads 101% (inactive); that for `Fc1ccc2c(-c3cncn3CCc3ccccc3)c[nH]c2c1`, 64.1% (inactive); that for `Cc1ccc(-c2nc3ccccn3c2/C=C2/C(=O)Nc3cc(Cl)ccc32)cc1`, 98.2% (inactive).
For `O=C(/C(=C/c1ccc([N+](=O)[O-])cc1)SCc1ccc(F)cc1)c1ccc(F)cc1`, the growth was 79.4% (inactive).
Next, `COc1ccc(-c2nc([C@@H](C)Sc3nc(N)cc(N)n3)c(C)s2)cc1OCCN1CCOCC1`: 35.6% (inactive).
The result for `O=C1c2ccccc2CCC12OC2c1cn(-c2ccccc2)nc1-c1ccc(Cl)cc1` (stereo not given) reads 91.9% (inactive); that for `Cc1cc2cc3ccc(N(C)C)cc3nc2cc1N`, -2.05% (active).
For the compound `O=C1/C=C/[C@@H](O)[C@@H]2C[C@@H](O)C[C@H]2/C=C/CCC[C@H](CCc2cccc3ccccc23)O1`, the growth is -35.6% (active).
On to `C#Cc1cccc(NC(=O)c2cccc(NC(=O)CCl)c2)c1`, for which the growth is 46.6% [8.25 µM] (inactive).
In the case of `O=C1c2cccc3c(-c4ccc5c(c4)ncn5C4CCCCC4)ccc(c23)C(=O)N1c1nc2ccccc2s1`, the growth was 121% (inactive).
On to `c1ccc(Cn2cnc3ccc(-c4nc(-c5ccc6c(c5)ncn6C5CCCCC5)cn5ccnc45)cc32)cc1`, for which the growth is -71.8% (active).
On to `CNCCOc1nc2c3cnccc3cc(-c3cc(OC)c(OC)c(OC)c3)c2c2ccncc12`, for which the growth is -87.2% (active).
Next, `COc1ccc(C(=O)Cn2c(C(=O)c3ccccc3)nc3ccccc32)cc1`: 46.8% (inactive).
Take `O=C1Nc2cc(Cl)ccc2/C1=C\c1c(-c2ccc(F)cc2)nc2ccccn12`: the growth is -17% (active).
Next, `C#Cc1cccc(NC(=O)Nc2cccc(NC(=O)CCl)c2)c1`: 76.5% [8.25 µM] (inactive); `COc1ccc2nc(-c3ccc(-c4noc(-c5cc(OC)c(OC)c(OC)c5)n4)cc3)[nH]c2c1`: 101% (inactive); `COc1ccc2c(c1)oc1c(C)c3c(c(C)c12)C(=O)N(N)C3=O`: -7.39% (active).
Take `CCOC(=O)c1cc(C#N)n2ccc3ccccc3c12`: the growth was 88% (inactive).
As to `C[C@H](c1nc2ccc(N)cc2[nH]1)[C@H]1CC[C@H]2[C@@H]3CCC4=CC(=O)CC[C@]4(C)[C@H]3CC[C@]12C`, the growth is 70.3% (inactive).
As to `COc1ccc(-c2nc3sccn3c2/C=C/C(=O)c2ccc3c(c2)OCO3)cc1`, the growth is 113% (inactive).
Next, `N#C/C(=C\c1ccccn1)c1nc2cc(Cl)ccc2s1`: 64.6% (inactive); `COc1ccc2c(c1)oc1c(C)c3c(c(C)c12)C(=O)N(CCN1CCOCC1)C3=O`: 109% (inactive).
As to `COc1ccc(/C=C/c2nc(Nc3ccc(S(=O)(=O)Nc4cc(C)on4)cc3)c3ccccc3n2)cc1`, the growth was 1.73% (active).
Next, `CCc1ccc(-c2cn3ccnc3c(-c3ccc4ncn(Cc5ccccc5)c4c3)n2)cc1`: 105% (inactive); `COc1ccc(Cc2cnc(NC(=O)c3ccc4c(c3)OCCO4)s2)cc1`: -6.31% (active); `COc1cc(CC(=O)n2ncc3ccc(N)cc32)cc(OC)c1OC`: 97.4% (inactive).

For the origin of these results see PubChem BioAssay (NCI).
